Most compounds without a hit are left out; they make up all but 2.2% or so of the library.
mIDH1 inhibitor = human IDH1 R132H inhibition; Potency, µM (doses to about 76.6 µM), without a hit: top-dose activity change, negative = inhibition, usual class: inhibitors; IDH1-R132H enzyme, NADPH consumption, diaphorase/resazurin fluorescence; AID 602179; 0.093% of 390,000 active; also: potency is read from the fitted curve at half-maximal effect; % is scaled to controls: 0 for no effect and ±100 for the full control effect; nearly all actives have a fitted effect of over 65% in size
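IDH1-R132H (0.5 ug/mL) preincubated 30 min with compound, then NADPH (0.016 mM) and alpha-KG (2 mM) added; 80 min at RT, pH 7.5. Remaining NADPH coupled via diaphorase/resazurin to fluorescence (540/590 nm); concentration-response curves normalized to no-enzyme control.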
IL-2 act = IL-2 activation. IL-2 activation reporter assay, cell-based qHTS; stimulated with anti-CD3/CD4/CD28 beads; in transgenic mouse T cells. activation, % (series mostly up to about 46 µM). 0.065% of 360,000 active. AID 652025; in the data active = activation above about 50%; inconclusive = mostly about 30% to 49%; also: 0% is about no effect
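Quantitative HTS in unstimulated transgenic mouse T cells, with memory T cells as non-tolerant control and PMA/ionomycin as tolerance-bypass control. Compound pretreatment lasted 60 minutes before 18 h bead stimulation; EGFP/DsRed fluorescence read.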
Giardia killer = Giardia lamblia killing; Giardia lamblia trophozoite viability; activity change, % at 7.66 µM, hits read low; 0.15% of 340,000 active; in the data active = activity change below about -80%; inconclusive = between about -30% and that limit;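 also: parasites exposed to compound for two days anaerobically before the ATP read; % is scaled to controls: 0 for no effect and ±100 for the full control effect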
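Giardia trophozoites, 100 cells per well, were exposed to compounds for 48 hrs at 37 deg C under anaerobic conditions; viability was then read as ATP content by bioluminescence after 15-30 min at room temperature.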
BRCA1 expr up = increases BRCA1 expression; Potency, µM (titrated, usually from 46.1 µM), without a hit: at the top dose activation, usual class: activators; 1.1% of 380,000 active; MCF7-BRCA1-FFLuc reporter, luminescence, 48 h; response scale: scaled: vehicle 0%, 10 µM genistein 100%; AID 624202; also: potency is read from the fitted curve at half-maximal effect; nearly all actives have a fitted effect of over 80% in size
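48 h compound treatment of MCF7-BRCA1-FFLuc cells (phenol-red free MEM, 37 °C), then 15 min with luciferase substrate and luminescence imaging.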
TrxR1 substrate = is turned over as a substrate by rat TrxR1 | O89049 | purified TrxR1 substrate turnover, NADPH consumption readout | Potency, µM (doses to about 114 µM), for inactives: at the highest dose activity change, negative = substrate turnover | 0.01% of 390,000 active; also: potency is read from the fitted curve at half-maximal effect; % is scaled to controls: 0 for no effect and ±100 for the full control effect; nearly all actives have a fitted effect of over 50% in size
Target sequence (O89049 whole entry, looked up): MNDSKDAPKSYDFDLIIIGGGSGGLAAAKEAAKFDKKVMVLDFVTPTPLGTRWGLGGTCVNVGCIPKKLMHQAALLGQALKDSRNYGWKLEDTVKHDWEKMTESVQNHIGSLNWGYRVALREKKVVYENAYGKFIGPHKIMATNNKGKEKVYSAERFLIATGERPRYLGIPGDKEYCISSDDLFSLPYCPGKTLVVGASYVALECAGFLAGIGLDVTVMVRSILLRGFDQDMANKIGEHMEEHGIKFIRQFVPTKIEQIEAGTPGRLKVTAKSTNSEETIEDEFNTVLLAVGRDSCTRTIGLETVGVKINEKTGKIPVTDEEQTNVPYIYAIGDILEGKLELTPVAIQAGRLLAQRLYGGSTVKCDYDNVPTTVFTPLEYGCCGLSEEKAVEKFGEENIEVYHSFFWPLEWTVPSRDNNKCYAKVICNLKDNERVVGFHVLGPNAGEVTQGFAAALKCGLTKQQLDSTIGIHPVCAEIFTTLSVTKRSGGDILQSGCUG
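Rat TrxR1, dispensed at 90 nM, was prereduced with 400 uM NADPH (final) for 5 min at ~22 deg C, then incubated with compound 15 min before 400 uM selenite. A first-read NADPH fluorescence drop versus no-compound background flagged substrates.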
TrxR1 inh = inhibitors of rat thioredoxin reductase 1. O89049. AID 588453. Potency, µM (highest dose often 114 µM), inactives show top-dose activity change, negative = inhibition, usual class: inhibitors. recombinant rTrxR1, NADPH fluorescence consumption, selenite substrate. 1% of 390,000 active; also: potency is read from the fitted curve at half-maximal effect; % is scaled to controls: 0 for no effect and ±100 for the full control effect; nearly all actives have a fitted effect of over 65% in size
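Rat TrxR1 (90 nM in the dispensed reagent) was pre-reduced with 400 uM NADPH for 5 min at room temperature, then incubated with compound for 15 min. After 400 uM selenite was added, NADPH fluorescence (Ex 340/Em 450 nm) was followed for 8 min.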
Active calls of the source: *; ? = inconclusive; · = no result shown; [ ] = dose if it differs, or a comment. Unless noted, calls follow the shape of the dose curve; as a rule, active = well fitted curve in the direction sought with a large enough effect; inconclusive = small, poorly fitted or top-dose-only effect, or another doubt; inactive = no such curve, though single readings can be large; an effect the other way counts as inactive or inconclusive.

SMILES	mIDH1 inhibitor	IL-2 act	Giardia killer	BRCA1 expr up	TrxR1 substrate	TrxR1 inh
CC(=O)Nc1ccc(NS(=O)(=O)c2ccc(C)cc2)c([N+](=O)[O-])c1	8%	0	-99*	16%	4%	16%[57.1 µM]
COc1ccccc1OCC(=O)N(Cc1ccc(N(C)C)cc1)CC1CCCO1 (stereo not given)	19%	·	·	·	-2%	6%
N#Cc1c(N2CCOCC2)nsc1-c1ccc(C(F)(F)F)cc1	-10%	2	-5	5µM*	-4%	-16%
CCN(CC)CCNC(=O)C1c2cc(OC)c(OC)cc2C(=O)N2CCc3ccccc3C12 (stereo not given)	7%	0	2	-9%	2%	35µM*
O=C(Nc1ccccn1)c1ccc2c(c1)OCCO2	9%	0	-28	-19%	20%[57.1 µM]	31%[57.1 µM]
O=C1C(Cl)=C(N2CCCCCC2)C(=O)N1c1ccccc1Cl	9%	7	9	7%	1%	23%
O=C(OCc1cccc(F)c1)c1ccc2c(c1)-c1ccccc1C2=O	2%	-2	5	11µM*	3%[57.1 µM]	-5%[57.1 µM]
O=C(NCCc1ccc(F)cc1)c1cccs1	8%	0	-6	11µM*	-8%	-7%
Cn1nc(C(=O)Nc2nc3ccccc3[nH]2)ccc1=O	-12%	-2	-2	7.9µM*	-4%	14%
CC(C)(C)C(=O)NCC(c1ccc2c(c1)OCO2)N1CCOCC1 (stereo not given)	0%	·	·	·	8%[57.1 µM]	28%[57.1 µM]
O=C(COc1ccc(F)cc1Br)NCc1ccccn1	4%	0	-17	?	-4%	2%
CCN(CC)Cc1c(O)ccc2cc(-c3nc4ccccc4n3C)c(=O)oc12	0%	-5	-3	11µM*	370%[57.1 µM]	143%[57.1 µM]
Cc1ccc(-n2c(SCc3ccccc3)nc3c([nH]c4ccccc43)c2=O)cc1	-5%	·	·	23%	3%[57.1 µM]	19%[57.1 µM]
Cc1ccc(-n2nc(CO)c(C(=O)NCCCCc3ccccc3)n2)cc1C	-22%	·	·	·	12%	40%
C=CCN1CCN(C(=O)CSc2ccccc2)CC1	1%	0	-11	11µM*	5%	26%
COc1ccc(NC(=O)c2c(NCc3ccc(C)o3)sc3c2CCCCC3)c(OC)c1	20%	·	·	·	-9%[57.1 µM]	20µM*
CCCCCCCCCCCCCCCCCC(=O)NCC(COP(=O)([O-])OCC[N+](C)(C)C)OCC (stereo not given)	·	·	·	·	-3%[57.1 µM]	?
COc1ccc(C(C)=O)cc1COC(=O)c1ccc2c(c1)OCCO2	0%	0	34	4%	-4%	56µM*
O=C1/C(=C/c2ccco2)N=C(N2CCCCC2)N1c1ccccc1	2%	1	-11	-6%	-13%	71µM*
O=[N+]([O-])c1ccc(Sc2cccc[n+]2[O-])c2nonc12	8%	-3	-2	-92%	-1%[57.1 µM]	1.6µM*
CSc1nnc(N2C(=O)C(O)=C(C(=O)c3ccco3)C2c2ccccc2F)s1 (stereo not given)	17%	3	11	52%	-8%	7.9µM*
S=C(NN=Cc1ccc2c(c1)OCO2)NN=Cc1ccc2c(c1)OCO2	-11%	-1	-2	3%	3%[57.1 µM]	7%[2.29 µM]
O=C(O)CCS(=O)(=O)c1nc(-c2cccs2)cc(C(F)(F)F)n1	4%	-4	-27	0%	104%	?
CN1C(=O)/C(=N\OC(=O)c2ccccc2Cl)c2ccccc21	-1%	3	-14	-9%	5%	10µM*
COc1ccc(C(CC(=O)O)NC(=O)c2cc3ccccc3oc2=O)cc1OC (stereo not given)	-2%	·	·	-7%	59%[11.4 µM]	69%[11.4 µM]
SMILES	mIDH1 inhibitor	IL-2 act	Giardia killer	BRCA1 expr up	TrxR1 substrate	TrxR1 inh
COc1ccc(Nc2nnc(-c3ccc(C)c(S(=O)(=O)N4CCOCC4)c3)c3ccccc23)cc1	10%	·	·	·	-8%	-9%
Cc1cc(C)n2nc(-c3cccnc3)nc2n1	3%	-3	4	16%	6%[57.1 µM]	13%[57.1 µM]
CCc1cccc(C)c1Nc1c(-c2ccc(SC)cc2)nc2sccn12	?	·	·	·	1%	16%
Cc1ccc(C(C(=O)NC2CCCC2)N(C(=O)Cc2cccs2)c2ccc3c(c2)OCCO3)cc1 (stereo not given)	?	2	15	-46%	6%	47%[57.1 µM]
Cc1ccc(CN(C(=O)COc2ccc(Br)cc2)c2ccccn2)o1	-6%	·	·	-1%	-1%	-17%
O=C(C1=C[C@@H]2[C@H]3C(=O)N(c4cccc(Cl)c4)C(=O)[C@H]3[C@@H](C(=O)c3ccc(Cl)cc3)N2C=C1)c1ccccc1	0%	2	6	-4%	0%	50µM*
